BAZ2B block: blocks human BAZ2B; AlphaScreen BAZ2B-H3K14Ac peptide displacement; Potency, µM (titrated, usually from 114 µM), inactives show at the top dose activity change, negative = inhibition, usual class: inhibitors; hit rate 4.4% among 360,000; Q9UIF8; further: on the % scale 0 is the no-effect control and ±100 the full control effect; nearly all actives have a fitted effect of over 60% in size
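AlphaScreen luminescence quantifies BAZ2B engagement of H3K14Ac peptide; the protein and biotinylated peptide are both at 50 nM final, buffer PBS pH 7.4 with 0.01% Tween-20, all steps at room temperature.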
HP1b binding inh: HP1-beta chromodomain-methylated histone interaction inhibition | P83916 | AlphaScreen HP1-beta / biotin-H3K9me3 peptide binding | Potency, µM (titrated, usually from 114 µM), without a hit: at the highest dose activity change, negative = inhibition, actives largely listed as inhibitors | hit rate 0.56% among 390,000; further: nearly all actives have a fitted effect of over 70% in size
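AlphaScreen: HP1-beta (50 nM) preformed 30 min with biotin-H3(1-18)K9me3 peptide (50 nM) in PBS pH 7.4, 0.01% Tween-20. Compound added for 30 min at RT, then streptavidin donor/nickel chelate acceptor beads (10 ug/mL) for 30 min.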
JMJD2A Tudor inh: inhibitors of human JMJD2A Tudor domain. Potency, µM (doses to about 114 µM), for inactives: top-dose activity change, negative = inhibition, actives largely listed as inhibitors. AlphaScreen JMJD2A-Tudor / H3K4me3 peptide binding. AID 504339. hit rate 4.4% among 390,000. O75164; further: on the % scale 0 is the no-effect control and ±100 the full control effect; nearly all actives have a fitted effect of over 50% in size
L3MBTL1 block: blocks human L3MBTL1; Q9Y468; AlphaScreen L3MBTL1–H3K9me1 peptide binding; Potency, µM (highest dose often 57.1 µM), without a hit: at the top dose activity, negative = inhibition, hits mostly inhibitors; hit rate 0.66% among 230,000; AID 485360; further: on the % scale 0 is the no-effect control and ±100 the full control effect; nearly all actives have a fitted effect of over 60% in size
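Displacement of a biotinylated histone H3(1-15) peptide monomethylated at Lys9 (75 nM) from L3MBTL1 (50 nM) was measured by AlphaScreen after a 30 min room-temperature compound incubation; cefsulodin titration served as intraplate control.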
G9a inh: G9a (human) methyltransferase inhibition | Q96KQ7 | G9a H3K9 monomethylation, AlphaScreen, 2 h | Potency, µM (doses to about 102 µM), without a hit: at the highest dose activity, negative = inhibition, usual class: inhibitors | hit rate 8.8% among 350,000; further: on the % scale 0 is the no-effect control and ±100 the full control effect; nearly all actives have a fitted effect of over 75% in size
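AlphaScreen read-out: biotin-H3K9 peptide (500 nM) methylation by 20 nM enzyme with 20 uM SAM, 2 h at room temperature after 15 min compound preincubation; anti-monomethyl H3K9 antibody plus donor/acceptor beads, 10 min dark.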
* = called active by the depositor; ? = inconclusive; . = not tested or not shown; ! = repeats disagree; [ ] = another dose, or the depositor's remark. Most compounds without a hit are left out; they make up all but 11% or so of the library. The call rests on the fitted dose curve; in most records, active means well fitted inhibition curve with a large enough effect; inconclusive means small, poorly fitted or top-dose-only effect; inactive means no such curve, though single readings can be large or run the other way. Potency means the concentration at half of the fitted maximal effect.

SMILES | BAZ2B block | HP1b binding inh | JMJD2A Tudor inh | L3MBTL1 block | G9a inh
O=C1C2CCCN2C(c2cccnc2)N1c1nccs1 (stereo not given) | -35% | 18% | ? | 4% | 13µM*
O=C(Oc1cncc(Cl)c1)c1sccc1Cl | . | 73% | 19% | . | .
OCc1cnc[nH]1 | -24% | 10% | ? | 4% | 12µM*!
CCN1C(=O)/C(=C\c2ccc([N+](=O)[O-])s2)C(=O)NC1=S | 10µM* | . | . | . | 2.8µM*
O=C(NC1CC1)c1cc(-c2ccco2)nc2ccccc12 | 10µM* | 18µM* | 8.9µM* | . | 10µM*
CC(=O)O[C@H]1[C@H]2[C@@H](OC(=O)Cc3ccccc3)[C@@H](C)C[C@]2(OC(C)=O)C(=O)/C(C)=C/[C@@H]2[C@H](CC[C@@]13CO3)C2(C)C | . | . | . | . | 12%[59 µM]
Cc1ccc(N2C(=O)NC(=O)/C(=C/c3ccc(-c4ccc(C(=O)O)c(Cl)c4)o3)C2=O)cc1 | ? | 24% | -20% | . | 10µM*
Cc1ccc(C2N(c3cc(C)on3)C(=O)C3CCCN32)cc1 (stereo not given) | -35% | 25% | -31%[57.1 µM] | 6% | 35µM*
Cc1ccc2c(c1)CC1(CN2C)C(=O)NC(=O)N(C(C)C)C1=O (stereo not given) | 6% | -6% | 6%[57.1 µM] | -9% | 32µM*
CC(C)[N+](C)(C)CC(O)CN(c1ccccc1)c1ccccc1 (stereo not given) | -6% | 8% | ? | -1% | -4%
Cc1ccccc1-n1c(-c2ccc([N+](=O)[O-])cc2)nc2ccccc2c1=O | -35% | -9% | -27% | -6% | 71µM*
CC1CCN(C(CC(=O)c2ccccc2)C(=O)c2ccccc2)CC1 (stereo not given) | . | ? | 20µM* | . | .
CC(C)CN1CCCC2(CCN(C(=O)c3ccncc3)CC2)C1 | . | . | . | . | -7%[12.7 µM]
C[n+]1c(-c2ccccc2)cc(CCCCc2cc(-c3ccccc3)[n+](C)c(-c3ccccc3)c2)cc1-c1ccccc1 | ? | -19% | ? | 1% | 40µM*
O=C(O)CP(=O)(O)c1ccc(Cl)cc1 | -36% | 29% | 40µM* | 0% | 50µM*
O=[N+]([O-])c1cccc2c([N+](=O)[O-])cccc12 | ? | 23% | -12% | -8% | 3%[0.501 µM]
CCn1c(C)cc(/C=C2\C(=O)NC(=O)N(c3ccccc3C)C2=O)c1C | -34% | 31% | -3% | -14% | ?
N#C/C(=C/c1ccc(O)c(O)c1)C(N)=S | . | . | . | . | 7.5µM*
COc1ccc(C)cc1NC(=O)N(Cc1ccc2c(c1)OCO2)C1CCN(Cc2ccccc2)CC1 | ? | 3% | ? | . | ?
O=C1NC(=O)C2(Cc3ccccc3N3CCCC32)C(=O)N1 (stereo not given) | -23% | 17% | -19% | . | 50µM*
Cc1cccc(C(=O)NC(Oc2ccccc2)C(Cl)(Cl)Cl)c1 (stereo not given) | 10% | 0% | 40µM* | 7% | 4%[59 µM]
NC(=O)CSP(=O)(c1ccccc1)c1ccccc1 | -22% | 18% | -31% | 0% | 13µM*
O=C(Cc1ccccc1)c1ccccn1 | . | -20% | 3.5µM* | . | .
C[C@H](N)Cc1cnc[nH]1 | . | . | . | . | -39%[59 µM]
CCN(CC(=O)Nc1ccccc1C(F)(F)F)C(=O)Cn1c(=O)cnc2ccccc21 | 1% | 0% | -17% | 3% | ?
SMILES | BAZ2B block | HP1b binding inh | JMJD2A Tudor inh | L3MBTL1 block | G9a inh
CC(=O)c1c(COC(=O)c2cccnc2)nc2ccccc2[n+]1[O-] | 5% | 28% | -9% | -1% | 10µM*
CCn1ccnc1CN1CCCC(C(=O)c2ccc(OC)cc2OC)C1 (stereo not given) | -4% | 24% | -16% | -21% | 7%
CC1(C)CC2CC(C)(CN2S(=O)(=O)c2cccc(C(=O)OCC(=O)NC(N)=O)c2)C1 (stereo not given) | -4% | 68% | -6% | 2% | 0%[0.501 µM]
Cc1cc(C)nc(N/N=C/C2=C(O)CC(c3ccccc3)CC2=O)n1 (stereo not given) | 22µM* | . | . | . | -13%
O=C(N/N=C/c1c(O)n(-c2ccccc2)c(=O)[nH]c1=O)c1ccncc1 | ? | 46% | ? | -7% | -2%[59 µM]
CCOC(=O)c1ccccc1NC(=O)c1c(O)[nH]c(=S)[nH]c1=O | . | 50% | 2% | . | .
CC[C@@H](CO)NC(=O)[C@@H]1C=C2c3cccc4[nH]cc(c34)C[C@H]2N(C)C1 | . | 6% | -27% | . | 14µM*
Cc1ccccc1Nc1c(-c2ccc(Br)cc2O)nc2sccn12 | 22µM* | 2% | ? | . | ?
NC(CO)Cc1ccccc1 (stereo not given) | . | . | . | . | -2%[2.33 µM]
COc1cc(CN2CCNCC2)cc(OC)c1OC | 4% | 11% | -17% | -3% | .
CN1[C@H]2CC(=O)C[C@@H]1[C@@H](O)C2 | . | . | . | . | 1%[21.5 µM]
O=C(O)CC1OCC=C2CN3CCC45C6=CC(=O)C(=O)C([N+](=O)[O-])=C6NC4C1C2CC35 (stereo not given) | ? | 55% | 2.5µM*! | 25µM* | .
Cc1ccc(NC(=O)CSc2nc(-c3ccco3)cc(C(F)(F)F)n2)c(C)c1 | 1% | 42% | 4% | . | 16%[59 µM]
Cc1ccccc1-n1nc(C)c2c1NC(=O)CSC2c1ccc(Cl)cc1 (stereo not given) | ? | -10% | -30% | . | 13µM*
Nc1ccc(Cc2ccc(N)cc2)cc1 | . | 8% | -13% | . | .
O=C1NC(=O)N(Cc2ccco2)C(=O)/C1=C/C=C/c1ccco1 | 32µM* | 11µM* | 35µM* | . | -175%[59 µM]
CCN1C[C@]2(COC)CC[C@H](O)[C@@]34[C@@H]5C[C@H]6[C@@H](OC)[C@H]5[C@](O)(C[C@@H]6OC)[C@@](O)([C@@H](OC)[C@H]23)[C@@H]14 | . | . | . | . | 22%[21.5 µM]
O=c1[nH]c(O)c(/C=C2/C=CC(c3cc(Cl)ccc3Cl)=N2)c(=O)[nH]1 | ? | 28% | ? | . | 50µM*
COCC(=O)N1CCC2(CCCN(Cc3ccncc3)C2)CC1 | . | . | . | . | -4%[12.7 µM]
O=C(COc1ccc(Br)cc1)N1CCN(C2CCCC2)CC1 | 2% | 29% | -8% | . | 3%[59 µM]
O=C(COc1cc(Cl)ccc1Cl)Nc1ccc(Cl)cc1C(=O)c1ccccc1 | -1% | 17% | -21% | . | -24%[59 µM]
COc1ccc(CCNCc2ccncc2)cc1 | 56µM* | ? | 1.3µM* | . | ?
CCN(CCCl)c1cc(CN(C)C)cc(NC(=O)c2ccc(C(=O)Nc3cc(CN(C)C)cc(N(CC)CCCl)c3)cc2)c1 | . | 10µM* | 13µM* | . | .
O=C(O)CSCC(=O)N(Cc1ccccc1)c1nc(-c2ccccc2)c(-c2ccccc2)s1 | 50µM* | -22% | 56µM* | . | ?
